Drawing on PubChem BioAssay (NCI), this text covers growth for 8 molecules.

The structures appear in SMILES notation. The panel holds about 83,000 compounds, 20% with a hit somewhere; the sample as a whole holds those more often.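 Cell lines were cultured in 96-well plates, exposed to a single compound concentration, and assessed for percent growth 48 hours later.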 Values without a mark were called inactive. Active and inactive are the calls of the source. How the source made its calls: active means growth percent below 10; inactive means the rest.

Test systems include HCT-15 colon; HT29 colon; SNB-75 CNS; SNB-19 CNS; U251 CNS; PC-3 prostate; SK-MEL-5 melanoma; UACC-62 melanoma; LOX IMVI melanoma; SK-MEL-28 melanoma; SK-MEL-2 melanoma; EKVX NSCLC; SN12C renal; UO-31 renal; TK-10 renal; ACHN renal; CAKI-1 renal; CCRF-CEM leukemia; MOLT-4 leukemia.
What all share (assay): NCI-60 one-dose screen, 48 h (100 = growth as untreated, 0 = no growth, -100 = all killed)
What all share (conditions): 10 µM unless noted

Take `CCCCCN1C=C/C(=C\C(=O)N2CCCc3ccccc32)c2ccccc21`: the growth in the experiment with HCT-15 colon was 102%; with HT29 colon it was 73.2%; with SNB-75 CNS it was 108%; in the experiment on SNB-19 CNS it was 93.9%; in the experiment on U251 CNS, 87.6%; with PC-3 prostate it was 86.7%. The growth in the experiment with SK-MEL-5 melanoma is 92.7%; with UACC-62 melanoma it was 75.2%; in the experiment on LOX IMVI melanoma it was 87.3%; with SK-MEL-28 melanoma, 104%; in the experiment on SK-MEL-2 melanoma it was 90.9%; with EKVX NSCLC, 76.4%. For the same molecule, the growth is 89.9% in the experiment with SN12C renal; 75.5% in the experiment with UO-31 renal; 105% with TK-10 renal; 106% in the experiment with ACHN renal; 80.3% with CAKI-1 renal; 69.7% with CCRF-CEM leukemia. Besides, the growth in the experiment with MOLT-4 leukemia is 78.5%.
With `C=C1C(=O)O[C@H]2[C@H]1CC/C(CNC(=O)CCc1ccc(OC)cc1)=C\CC[C@@]1(C)O[C@@H]21`, the growth was 37.1% in the experiment with HCT-15 colon; 12.1% in the experiment on HT29 colon; 116% with SNB-75 CNS; 80.3% in the experiment with SNB-19 CNS; 87.9% in the experiment with U251 CNS; 72.1% in the experiment on PC-3 prostate. Also, the growth in the experiment on SK-MEL-5 melanoma was 92.8%; with UACC-62 melanoma, 47.3%; in the experiment with LOX IMVI melanoma it was 70.3%; in the experiment on SK-MEL-28 melanoma, 59.5%; in the experiment on SK-MEL-2 melanoma, 74.5%; in the experiment with EKVX NSCLC, 71.4%. For the same molecule, the growth is 35.9% in the experiment with SN12C renal; 53% with UO-31 renal; 33.5% in the experiment on TK-10 renal; 31.6% in the experiment with ACHN renal; 38.1% in the experiment with CAKI-1 renal; 4.85% (active) in the experiment on CCRF-CEM leukemia. Further, the growth in the experiment with MOLT-4 leukemia is 67.8%.
Regarding `CCN(CC)CCCC(C)Nc1cc(O)cc2cccnc12` (configuration not stated), the growth with HCT-15 colon is 102%; in the experiment on HT29 colon it was 44.4%; with SNB-75 CNS, 74.9%; with SNB-19 CNS, 93.8%; in the experiment on U251 CNS, 88.2%; in the experiment on PC-3 prostate, 86.8%. In addition, the growth with SK-MEL-5 melanoma is 116%; with UACC-62 melanoma, 94.4%; in the experiment with LOX IMVI melanoma, 88.7%; in the experiment on SK-MEL-28 melanoma it was 122%; with SK-MEL-2 melanoma, 135%; with EKVX NSCLC, 106%. Also, the growth in the experiment on SN12C renal is 85.7%; with UO-31 renal it was 83.4%; in the experiment on TK-10 renal, 122%; in the experiment on ACHN renal it was 102%; in the experiment on CAKI-1 renal, 109%; with CCRF-CEM leukemia it was 108%. Besides, in the experiment with MOLT-4 leukemia, the growth is 112%.
With `O=[N+]([O-])c1ccc(NC(=S)N/N=C/c2cc3ccccc3n3nnnc23)cc1`, the growth was 27.3% in the experiment on HCT-15 colon; 99.8% with HT29 colon; 58.2% in the experiment with SNB-75 CNS; 29.8% in the experiment with SNB-19 CNS; 30.2% in the experiment on U251 CNS; 34.5% in the experiment with PC-3 prostate. Besides, the growth in the experiment with SK-MEL-5 melanoma was 71%; in the experiment on UACC-62 melanoma, 65.4%; with LOX IMVI melanoma, 39.2%; with SK-MEL-28 melanoma it was 79%; with SK-MEL-2 melanoma, 49.3%; with EKVX NSCLC, 36.6%. In addition, the growth with SN12C renal was 58.5%; in the experiment on UO-31 renal, -1.57% (active); in the experiment with TK-10 renal it was 56.8%; with ACHN renal, 29.9%; in the experiment with CAKI-1 renal it was 25.4%; in the experiment on CCRF-CEM leukemia it was 11.3%. Further, in the experiment with MOLT-4 leukemia, the growth was 20.4%.
On to `COc1cc2nc(-c3ccc(Cl)cc3)cc(OCCCN3CCC(O)CC3)c2cc1OC`, for which the growth was 19% in the experiment with HCT-15 colon; 16.8% in the experiment with HT29 colon; 39.6% in the experiment on SNB-75 CNS; 73.4% in the experiment with SNB-19 CNS; 54.5% with U251 CNS; 41.7% in the experiment with PC-3 prostate. In addition, the growth in the experiment with SK-MEL-5 melanoma was -30% (active); in the experiment on UACC-62 melanoma, -24.7% (active); in the experiment on LOX IMVI melanoma it was -53.3% (active); in the experiment with SK-MEL-28 melanoma, 70%; in the experiment with SK-MEL-2 melanoma, 75.8%; in the experiment on EKVX NSCLC it was 56.7%. Also, the growth was 36.6% in the experiment with SN12C renal; 51.3% with UO-31 renal; 92.2% with TK-10 renal; 35.1% in the experiment with ACHN renal; -5.22% (active) in the experiment on CAKI-1 renal; 57.5% in the experiment on CCRF-CEM leukemia. For the same molecule, in the experiment on MOLT-4 leukemia, the growth is 44.1%.
As to `Nc1nc(Nc2ccccc2SSc2ccccc2Nc2nc(N)nc(-c3ccc(C(F)(F)F)cc3)n2)nc(-c2ccc(C(F)(F)F)cc2)n1`, the growth in the experiment on HCT-15 colon is 17.2%; in the experiment with HT29 colon it was 93.3%; in the experiment with SNB-75 CNS, 86.2%; with SNB-19 CNS, 58%; with U251 CNS, 41.2%; in the experiment with PC-3 prostate it was 29.5%. The growth is 88.9% with SK-MEL-5 melanoma; 68.3% with UACC-62 melanoma; 27.5% in the experiment with LOX IMVI melanoma; 95.6% in the experiment with SK-MEL-28 melanoma; 93.7% with SK-MEL-2 melanoma; 44.6% in the experiment on EKVX NSCLC. The growth in the experiment on SN12C renal is 57.6%; in the experiment on UO-31 renal, -84.6% (active); in the experiment with TK-10 renal, 95.4%; with ACHN renal it was 19.9%; with CAKI-1 renal, -20.3% (active); in the experiment on CCRF-CEM leukemia, 53.6%. Besides, the growth with MOLT-4 leukemia was 56.2%.
With `CCCCCC(=O)Oc1ccc(/C(=C(\C)c2ccccc2)c2ccc(OCCN3CCCCC3)cc2)cc1`, the growth with HCT-15 colon was 58.5%; in the experiment on HT29 colon, 8.87% (active); in the experiment with SNB-75 CNS, 92%; in the experiment on SNB-19 CNS, 89.6%; in the experiment with U251 CNS it was 71.7%; in the experiment with PC-3 prostate, 72.2%. The growth in the experiment on SK-MEL-5 melanoma was 83.9%; with UACC-62 melanoma it was 91%; with LOX IMVI melanoma, 84%; in the experiment with SK-MEL-28 melanoma it was 71.4%; in the experiment with SK-MEL-2 melanoma it was 81.3%; with EKVX NSCLC, 93.7%. For the same molecule, the growth with SN12C renal was 79.5%; in the experiment with UO-31 renal, 59.8%; in the experiment with TK-10 renal, 85.1%; in the experiment with ACHN renal, 96.2%; in the experiment with CAKI-1 renal, 88.6%; in the experiment with CCRF-CEM leukemia it was 85.1%. The growth with MOLT-4 leukemia is 63.7%.
For the molecule `COc1cc(NC(C)CCCNC(=O)CCC(=O)NCCCNCCCCCCCCNCCCNC(=O)CCC(=O)NCCCC(C)Nc2cc(OC)cc3cccnc23)c2ncccc2c1` (configuration not stated), the growth in the experiment on HCT-15 colon is 108%; in the experiment with HT29 colon it was 67.5%; in the experiment with SNB-75 CNS it was 54.2%; in the experiment with SNB-19 CNS it was 57.9%; with U251 CNS it was 35.1%; in the experiment on PC-3 prostate, 77.6%. Besides, the growth in the experiment on SK-MEL-5 melanoma was 97.1%; in the experiment with UACC-62 melanoma it was 84.2%; with LOX IMVI melanoma, 35.7%; with SK-MEL-28 melanoma, 78.1%; in the experiment on SK-MEL-2 melanoma, 78.4%; in the experiment with EKVX NSCLC it was 79.6%. Besides, the growth was 42.9% with SN12C renal; 91.4% in the experiment with UO-31 renal; 82.6% with TK-10 renal; 88.9% in the experiment with ACHN renal; 95.1% in the experiment with CAKI-1 renal; 58.9% in the experiment on CCRF-CEM leukemia. Further, the growth in the experiment with MOLT-4 leukemia was 76.4%.
